# Measurements from PubChem BioAssay (EPA / NIEHS).
# Activity calls are given as the source filed them. The calls were made as follows: active = hit-call score of the fitted dose curve at least 0.9, where 1 is the maximum; inactive = score below 0.9.
# Test: BSK_SAg_SRB: Viability Assessment in the BioMAP Diversity Plus: SAg Assay (AID 2283096);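 also: cells read one day after compound addition; hits may be either gain or loss of signal compared with DMSO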
# Details: primary human HUVEC with PBMC
# Description: BSK_SAg is a cell-based, multiplexed-readout assay that uses umbilical vein endothelium and peripheral blood mononuclear cells, a human vascular primary cell co-culture, with measurements taken at 24 hours after chemical dosing in a 96-well plate.BSK_SAg_SRB is an assay component measured in the BSK_SAg assay. It measures protein content, a form of viability reporter, as detected with absorbance signals by Sulforhodamine staining technology.Data from the assay component BSK_SAg_SRB was analyzed into 1 assay endpoint. This assay endpoint, BSK_SAg_SRB, was analyzed with bidirectional fitting relative to DMSO as the negative control and baseline of activity. Using a type of viability reporter, gain or loss-of-signal activity can be used to understand changes in the signaling. Furthermore, this assay endpoint can be referred to as a primary readout, because this assay has produced multiple assay endpoints where this one serves a signaling function. To generalize the intended target to other relatable targets, this assay endpoint is annotated to the cell morphology intended target family, where the subfamily is cell conformation.
# The levels of cell surface (or secreted, indicated by the prefix "s") biomarker endpoints were measured by ELISA. Overt cytotoxicity to cells in confluent adherent cultures (all systems other than the BT system) was assessed by measuring total protein levels using sulforhodamine B (SRB) staining in parallel cultures at the time of biomarker measurements, indicated as SRB endpoints. For proliferation assays for adherent cell types, individual cell types are cultured at sub-confluence and relative cell numbers quantified by SRB staining at time points optimized for each system (48 h: 3C and CASM3C systems; 72 h: BT and HDF3CGF systems; 96 h: SAg system). SRB was performed by staining cells with 0.1% SRB after fixation with 10% TCA and reading wells at 560 nm.Viability and proliferation of PBMC (T cells) was quantified by Alamar Blue reduction for the SAg and BT systems. For PBMC viability (referred to as PBMC Cytotoxicity within the assay endpoint names), cells were plated (75,000/well in a 96-well plate) and then chemical samples added for 1 h before addition of activators, SEB and TSST-1 (20 ng/mL final concentration each). Cells were incubated for 90 h. Then, Alamar Blue (20 uL/well) (Invitrogen, Cat DAL1100) was added for 6 h, and the plates were read with a fluorescence microplate reader at 546/580 nm (excitation/emission). For PBMC proliferation, cells were plated and activated as above but incubated for only 16 h prior to addition of Alamar Blue. Plates were read after 6 h.
SMILES,AC50,outcome
CC/C(=C(/CC)c1ccc(O)cc1)c1ccc(O)cc1,23.1 µM (active),
COc1ccc2cc(S(=O)(=O)N[C@H](CC(=O)N[C@H](Cc3ccc(CN4[C@H](C)CCC[C@@H]4C)cc3)C(=O)N(C)C(C)C)c3ccc4c(c3)OCO4)ccc2c1,17.3 µM (active),
CN(C[C@@H](CC[N+]12CCC(C3CCCCC3)(CC1)CC2)c1ccc(Cl)c(Cl)c1)C(=O)c1cc(C(F)(F)F)cc(C(F)(F)F)c1,26.9 µM (active),
CCCCCCCCCC(=O)O,,inactive
O=c1c(-c2ccc(O)cc2)coc2cc(O)cc(O)c12,20 µM (active),
CC[C@H](NC(=O)c1cc(F)ccc1NS(=O)(=O)c1cccc2cccnc12)c1ccccc1,,inactive
CC(C)(C)c1csc(-c2cc3cc(OCc4ccccc4CC(=O)O)ccc3o2)n1,20 µM (active),
CCCC(=O)OCCC(C)C,,inactive
Cc1ccc(C(C)C)cc1,,inactive
c1ccc2ccccc2c1,,inactive
CN1C(=O)N(c2ccccc2Br)Cc2cnc(Nc3ccc4c(c3)OCC(CO)O4)nc21 (stereo not given),2.23 µM (active),
CC(=O)N1CCN(c2ccc(OC[C@H]3CO[C@](Cn4ccnc4)(c4ccc(Cl)cc4Cl)O3)cc2)CC1,24.7 µM (active),
Cc1cn([C@H]2C[C@H](N=[N+]=[N-])[C@@H](CO)O2)c(=O)[nH]c1=O,,inactive
O=C1c2ccccc2C(=O)N1CCc1noc(-c2ccc(CN3CCCCCC3)s2)n1,,inactive
Oc1ccc2ccccc2c1,,inactive
CCCCCCCCCCCO,,inactive
CN(C)C(=O)C1(N2CCCCC2)CCN(CC[C@@]2(c3ccc(Cl)c(Cl)c3)CN(C(=O)c3ccccc3)CCO2)CC1,14 µM (active),
OC12N=C(c3ccccc3)SC1Cc1cc(Cl)ccc12 (stereo not given),,inactive
CCCCOC(=O)c1ccc(O)cc1,,inactive
O=CCCCC=O,,inactive

SMILES,AC50,outcome
Cc1oc2c(NC(=O)c3c(Cl)cccc3Cl)cccc2c1C(C)(C)O,25.3 µM (active),
O=c1ccc2ccccc2o1,,inactive
CN1C(=O)CC[C@H]1c1cccnc1,,inactive
CCN(Cc1cccnc1)C(=O)c1cccc(Cl)c1[C@]1(C)C(=O)N(Cc2ccc(OC)cc2OC)c2ccc(Cl)cc21,5.81 µM (active),
O=C(Nc1ccc(Cl)cc1)Nc1ccc(Cl)c(Cl)c1,2.28 µM (active),
CCCCCCCCOc1ccc(C(=O)c2ccccc2)c(O)c1,30.4 µM (active),
O=C(OCCCCCCOC(=O)c1ccccc1)c1ccccc1,,inactive
COc1cc(C(=O)NC2CCN(C)CC2)ccc1Nc1ncc2c(n1)N(C1CCCC1)CC(F)(F)C(=O)N2C,18.6 µM (active),
Cc1cc2c(cc1C(F)(F)F)N(C(=O)Nc1ccc(Oc3cccnc3C)nc1)CC2,,inactive
NC(=O)c1nc(-c2cccc(-c3cc(F)ccc3OCC(F)(F)C(F)(F)F)c2)n[nH]1,32.7 µM (active),
O=C(O)Cc1cc(I)c(Oc2ccc(O)c(I)c2)c(I)c1,,inactive
CC[C@@H]1C[C@H](N(Cc2cc(C(F)(F)F)cc(C(F)(F)F)c2)C(C)=O)c2cc(C(F)(F)F)ccc2N1C(=O)OC(C)C,,inactive
CCCCCCCCOC(=O)c1cc(O)c(O)c(O)c1,24.8 µM (active),
C[C@]12CC[C@@H]3c4ccc(O)cc4CC[C@H]3[C@@H]1CC[C@H]2O,12.1 µM (active),
OCCO,,inactive
CCCCOC(=O)CC(CC(=O)OCCCC)(OC(C)=O)C(=O)OCCCC,,inactive
CN(C)c1ccc(C(=C2C=CC(=[N+](C)C)C=C2)c2ccc(N(C)C)cc2)cc1,7.53 µM (active),
CCCCCCCCCCCC[N+](C)(C)C,25.8 µM (active),
CC(C)(O)c1ccc(CNC(=O)c2cccnc2Oc2ccc3nonc3c2)cc1,,inactive
CCN(CC)C(=O)c1cc(S(=O)(=O)Cc2ccccc2)c(N2CCC(c3ccccc3)CC2)cc1N(CC)CCN(C)C,12.7 µM (active),
